According to PubChem BioAssay AID1347416 (National Center for Advancing Translational Sciences (NCATS), 2020):
Screen size: about 4,100 compounds; about 1,600 (39%) were called active. About 25% were inconclusive and are not listed. Calls come from the whole dose curve; as a rule, active = well fitted inhibition curve with a large enough effect; inconclusive = small, poorly fitted or top-dose-only effect; inactive = no such curve, though single readings can be large or run the other way. The list shows a part of the results.

Experiment: qHTS Validation assay for Inhibitors of Plasmodium falciparum Dd2 growth in vitro; note: nearly all actives have a fitted effect of over 70% in size
Conditions: P. falciparum Dd2 in RBCs, SYBR Green growth, 72 h; series mostly up to 28.7 µM; activity change, negative = inhibition: at the top concentration
Excerpt: Malaria, a parasitic disease spread to humans through the bite of a Plasmodium infected Anopheles mosquito, continues to be a global health burden affecting millions of people, with an estimated 228 million cases and 405,000 deaths in 2018. Concerns about safety and limitations of current antimalarial treatments strongly emphasize the need to develop new therapeutic options. The scarce number of chemotypes and validated drug targets with efficacy against the liver stage, have hindered development of new antimalarials. To address this, a chemoprophylactic drug discovery effort was conducted through a combined phenotypic high-throughput asexual blood stage and liver stage screen, providing a robust foundation to identify liver-stage active lead chemotypes. Compounds were initially screened against Plasmodium falciparum Dd2 strain parasites using a in vitro SYBRGreen-1 based 72 hr proliferation assay to identify novel chemotypes to advance to liver stage assays. NIH/NCATS Early Translation Branch Assay Submitter (PI): Anton Simeonov Ph.D.
[…] Assay Protocol: PROTOCOL TABLE (as described by Inglese et al., 2007) SEQUENCE No. (e.g., 1, 2, 3, etc.); PARAMETER (e.g., Cells, Incubation, Reagent, etc.); VALUE; DESCRIPTION SEQUENCE, Parameter, Description 1; Reagent; 3 uL complete malaria growth medium, 1536 TC treated Black clear bottom plate 2; Controls; 23 nL positive control artesunate (300 nM final) to column 1; Neutral control DMSO to columns 2-4 3; Compound; 23 nL of compounds in dose response concentration (29 uM to 0.5 nM final) 4; Reagent; 5 uL malaria infected red blood cells (2.5% hematocrit final, 0.3% parasitemia 5; Time; 72 hours at 37C (5% O2, 5% CO2, 90% N2; 95% Rh) 6; Reagent; 2 uL lysis buffer/SYBRGreen-1, 25 sec shake immediately following dispense 7; Time; ~16 hours at 37C (5% O2, 5% CO2, 90% N2; 95% Rh) 8; Detector; EnVision (PerkinElmer) bottom read at 485/14nm excitation and 535/25 nm emission NOTES (numbers refer to sequence above): 1; Complete Malaria Growth Media: 1X RPMI-1640 w/L-glutamine, 5.5g/L Albumax II, 367 uM Hypoxanthine, 25 mM HEPES, 0.25% Sodium Bicarbonate, 35 uM Gentamicin sulfate 2; Controls were added using the Kalypsis Pintool (Wako USA) equipped with 1536 pinhead 3; Compounds were added in a 7-point, titration with a high final concentration of 29 uM by Pintool from seven inter-plate titrations of library plates and two DMSO control plates at the beginning and end (see Yasgar et al., 2008). 4; Red blood cells infected with Plasmodium falciparum Dd2 parasites were used. 6; Lysis buffer: 20 mM Tris-HCl, 10 mM EDTA, 0.16% Saponin, 1.6% Triton-X, 10X SYBR Green. REFERENCE: Inglese J, Shamu CE, Guy RK. 2007. Reporting data from high-throughput screening of small-molecule libraries. Nat Chem Biol. doi:10.1038/nchembio0807-438 Yasgar A, Shinn P, Jadhav A, Auld D, Michael S, Zheng W, Austin CP, Inglese J, Simeonov A. 2008. Compound Management for Quantitative High-Throughput Screening. J Lab Autom 13:79-89. doi:10.1016/j.jala.2007.12.004
% is set by controls: 0 for no effect and ±100 for the full control effect; potency is the fitted concentration of half-maximal effect.

SMILES	Potency	activity change, negative = inhibition
Cc1oc2ccc(O)c(CN3CCCC(C)C3)c2c1C(=O)Nc1ccccc1 (stereo not given)	2.11 µM (active)	
CCOC(=O)c1c(C)[nH]c2c1-c1ccccc1C(=O)C2=O	2.37 µM (active)	
COC(=O)CC1Oc2ccc(Cl)cc2-n2cc(-c3ccc(F)cc3)nc21 (stereo not given)	4.22 µM (active)	
Cc1ccc(C(=O)N2CCC(c3c[nH]c4ccccc34)(c3c[nH]c4ccccc34)CC2)cc1	8.41 µM (active)	
COC(=O)c1ccccc1NC(=O)Cn1c(=O)n(CCCC(=O)NCc2ccccc2Cl)c(=O)c2ccccc21		-14.9% (inactive)
O=C(c1cccs1)N1CCC(n2cc(-c3nc(-c4ccccc4)no3)nn2)CC1		-8.44% (inactive)
Cc1nnc(SCC(=O)Nc2nccs2)o1		35.8% (inactive)
CCOC(=O)C1=C(C)N=c2s/c(=C/c3ccc(OCC(=O)O)cc3)c(=O)n2C1c1cc(OC)c(OC)c(OC)c1 (stereo not given)	1.88 µM (active)	
O=c1c2cc3c(cc2nc2sc(Nc4ccc(F)cc4F)nn12)OCO3		20.7% (inactive)
CN(Cc1ccccc1)Cc1cc(C[C@@H]2CC[C@H](O)[C@@H](CNCc3ccccc3)O2)no1	4.73 µM (active)	
O=C(NC1CC1)c1ccccc1OCC1CCCN(Cc2cccc3[nH]ccc23)C1 (stereo not given)	5.96 µM (active)	
O=C(c1ccc2c(c1)N(Cc1ccc(Cl)cc1)C(=O)c1ccccc1S2(=O)=O)N1CCCC1		-8.99% (inactive)
CN1CCN(C(=O)c2ccc3c(c2)N(Cc2c(F)cccc2Cl)C(=O)c2ccccc2S3)CC1	0.0596 µM (active)	
O=C(COC(=O)c1ccc(-n2cnnn2)cc1)c1ccc(Br)cc1		22.8% (inactive)
c1ccc(CCNc2nc(-c3ccccn3)nc3ccccc23)cc1	4.73 µM (active)	
Cc1ccsc1C(=O)N1CCC(n2cc(-c3nc(C(C)C)no3)nn2)CC1		26.4% (inactive)
COc1ccccc1C(=O)N1CCC2(CC1)OC(=O)N(Cc1ccccc1C#N)C2(C)c1ccccc1 (stereo not given)	15 µM (active)	
Cc1ccnc(NS(=O)(=O)c2ccc(NC(=O)C(C)(C)C)cc2)n1		46% (inactive)
COc1ccccc1CNCC(O)(c1ccc(Cl)cc1)c1ccc(Cl)cc1	1.5 µM (active)	
O=C(NCc1cccs1)c1ccc(CN2C(=O)NC3(CCS(=O)(=O)CC3)C2=O)cc1		-5.88% (inactive)
COc1ccc(OC)c(C2CCN(c3ncncn3)C2)c1 (stereo not given)		20.9% (inactive)
Cc1onc(-c2ccc(Cl)cc2)c1-c1ccnn1S(=O)(=O)c1cccc(C(F)(F)F)c1	4.73 µM (active)	
O=C(NC[C@H]1OC[C@@H](NCc2ccccc2F)[C@@H]1O)Nc1ccccc1		-11.3% [at 43.1 µM] (inactive)
COc1ccc(-c2[nH]nc3ncc(-c4ccc([S+](C)(=O)[O-])cc4)nc23)c(C)c1	15.3 µM (active)	
CNC(=O)N1CCC(C2CCN(C(=O)CCCC(=O)O)C2)CC1 (stereo not given)		13.7% (inactive)

SMILES	Potency	activity change, negative = inhibition
CNC(=O)[C@@H](c1ccc(Cl)cc1)N1CCC[C@H]1C(=O)N1CC[C@@H](O)C1		0% [at 43.1 µM] (inactive)
Nc1ccc2nc(-c3cccs3)[nH]c2c1		-28.3% (inactive)
O=C(Nc1nc(-c2ccccn2)cs1)c1cccc(S(=O)(=O)N2CCOCC2)c1	5.96 µM (active)	
CCCn1c(=N)c(C(=O)NCc2ccc3c(c2)OCO3)cc2c(=O)n3cccc(C)c3nc21	10.6 µM (active)	
CCOC(=O)C1=C(C)N=c2s/c(=C\c3ccc(OCC(=O)O)cc3)c(=O)n2C1c1ccccc1OC (stereo not given)		-9.3% (inactive)
CNC(=O)[C@H]1C[C@H](Oc2cccnc2)CN1S(=O)(=O)Cc1ccccc1F		12.3% (inactive)
COc1cccc(CN2CCC(N3CC(OCC4CC4)C34CCCCC4)CC2)n1 (stereo not given)	4.22 µM (active)	
CC(=O)N1CCc2cc(S(=O)(=O)CCC(=O)N3CCC(CCOc4ccccc4)C3)ccc21 (stereo not given)		-21.9% (inactive)
CCc1ccc(CNC(=O)c2cc3cc4ccc(OC)cc4nc3o2)cc1		12.9% (inactive)
COc1ccccc1N1CCN(C(=O)CSc2nc(-c3ccc(C(C)C)cc3)no2)CC1	0.376 µM (active)	
COc1cc(-c2ccnc3nc(Cc4ccc(F)cc4)nn23)cc(OC)c1OC		-11.8% (inactive)
COc1cccc(N2CCN(c3nc(C(=O)NCc4cccc(C)c4)cs3)CC2)c1		16.3% (inactive)
CCn1ccc2ccc(CN3CCCC(O)(CN4CCCC4)C3)cc21 (stereo not given)	7.5 µM (active)	
CCN(CC)C(=O)[C@@H]1CCCN1[C@H](Cc1ccccc1)C(=O)NC		14.1% [at 43.1 µM] (inactive)
Cc1c(C#N)c2ccccc2n1CCOc1ccccc1F	1.68 µM (active)	
CC1Cn2c(nnc2-c2cc3ccccc3cc2O)S1 (stereo not given)	4.73 µM (active)	
O=C(Cn1c(=O)n(Cc2ccc(C(=O)NCc3ccc4c(c3)OCO4)cc2)c(=O)c2ccccc21)Nc1cccc(Cl)c1	5.96 µM (active)	
O=C1Nc2ccccc2CN(CC2CC2)C12CCNCC2		1.97% (inactive)
S=C(NCc1ccccc1)Nc1ccncc1		12.2% (inactive)
CCCc1noc(-c2cccn3c(CNC(=O)c4ccc(OC)cc4C)nnc23)n1		5.42% (inactive)
COc1cccc(CNC(=O)[C@@H]2C[C@@H](O)CN2C2CCN(C(=O)c3ccc(OC)c(F)c3)CC2)c1		0.134% (inactive)
Cc1cn2nc(-c3nc(C4CCCN(C(=O)c5cccs5)C4)no3)cc2c(=O)[nH]1 (stereo not given)		-8.72% (inactive)
Cc1c(N/N=C(\C#N)C(=O)c2ccccc2)c(=O)n(-c2ccccc2)n1C	6.68 µM (active)	
O=C(O)COc1ccc(-c2nccc(-c3cccs3)n2)cc1		25.3% (inactive)
O=C(NC1C[C@H]2CC[C@@H](C1)N2C(=O)c1ccco1)c1ccncc1 (stereo not given in full)		20% (inactive)
